# In PubChem BioAssay (EPA / NIEHS):
# Active and inactive are the calls of the source. How the source made its calls: active means hit-call score of the fitted dose curve at least 0.9, where 1 is the maximum; inactive means score below 0.9.
# Experiment: ATG_ISRE_CIS: Attagene CIS-FACTORIAL HepG2 Assay for human Interferon Regulatory Factor 1 (IRF1) binding to an Interferon-Stimulated Response Element (ISRE) (AID 2282948)
# Conditions: HepG2 ISRE cis-reporter (Attagene), mRNA transcription readout; actives raise or lower the signal
# Method: ATG_CIS is a cell-based, multiplexed-readout assay that uses HepG2, a human liver cell line, with measurements taken at 24 hours after chemical dosing in a 24-well plate.ATG_ISRE_CIS is one of 52 assay component(s) measured or calculated from the ATG_CIS assay. It is designed to make measurements of mRNA induction, a form of inducible reporter, as detected with fluorescence intensity signals by Reverse transcription polymerase chain reaction (RT-PCR) and Capillary electrophoresis technology.Data from the assay component ATG_ISRE_CIS was analyzed into 1 assay endpoint. This assay endpoint, ATG_ISRE_CIS, was analyzed with bidirectional fitting relative to DMSO as the negative control and baseline of activity. Using a type of inducible reporter, measures of mRNA for gain or loss-of-signal activity can be used to understand the reporter gene at the transcription factor-level as they relate to the gene IRF1. Furthermore, this assay endpoint can be referred to as a primary readout, because this assay has produced multiple assay endpoints where this one serves a reporter gene function. To generalize the intended target to other relatable targets, this assay endpoint is annotated to the dna binding intended target family, where the subfamily is interferon regulatory factors.
# Human liver HepG2 cells are transiently transfected with multiple reporter transcription units (MRTUs) in 6-well plates using FuGene 6 reagent (Roche; 3 ml FuGene/1 mg DNA). The MRTU constructs are regulated by a cis-regulating element (promoter). […] A major difference between the CIS and TRANS system is that in CIS activities of endogenous TFs are measured, whereas the TRANS assay evaluates changes in activities of exogenous, chimeric NR-Gal4 proteins. […] At the end of 24 hour incubation, total RNA was isolated using TriZol reagent (Invitrogen). The isolated RNA is then reverse-transcribed using oligo(dT) primer and Mo-MLV reverse transcriptase (Invitrogen) with DNAse I (Ambion) treatment for 30 min. The one-tenth of the produced cDNA was amplified by PCR using Taq DNA polymerase (Invitrogen) and two reporter sequence-specific primers. The PCR products were fluorescently labeled by primer extension with 6-arboxyfluorescein (6-FAM) 5'-labeled reporter sequence-specific primer (2 min at 95 C, 20 s at 68 C and 10 min at 72 C) and these products were digested with 5U of HpaI (New England Biolabs) for 2h at 37 C. The fragments were purified using Qiaquick PCR columns (Qiagen), analyzed on an ABI 3130xL genetic analyzer (Applied Biosystems) with peak positions identified by using a set of X-rhodamine (ROX)-labeled MapMarker1000 molecular weight standards (BioVentures). The raw capillary electrophoresis data was processed using Attagraph software (Attagene).
SMILES,AC50,outcome
Cc1cc(C)c(C2=C(OC(=O)CC(C)(C)C)C3(CCCC3)OC2=O)c(C)c1,168 µM (active),–
CC(C)(C)C(O)C(Oc1ccc(-c2ccccc2)cc1)n1cncn1 (stereo not given),51.8 µM (active),–
O=C1C(Cl)=C(Cl)C(=O)C(Cl)=C1Cl,–,inactive
CSc1nc(N=[N+]=[N-])nc(NC(C)C)n1,–,inactive
CN(C)N,–,inactive
Oc1ccc(Cl)cc1,–,inactive
O=[N+]([O-])c1ccc(Cl)cc1,–,inactive
CC1(C)CC(=O)CC(C)(C)N1[O],–,inactive
CC1CCC(=O)O1 (stereo not given),–,inactive
O=C=Nc1ccccc1,–,inactive
CC(C)CCCCCCCOC(=O)c1ccccc1C(=O)OCCCCCCCC(C)C,–,inactive
CC(C)[C@@H](C(=O)O[C@@H](C#N)c1cccc(Oc2ccccc2)c1)c1ccc(Cl)cc1,–,inactive
CC1(C)[C@H](C(=O)O[C@H](C#N)c2cccc(Oc3ccccc3)c2)[C@@H]1C=C(Br)Br,–,inactive
CC(C)C#N,–,inactive
Nc1ccc(-c2ccc(N)c(N)c2)cc1N,–,inactive
CN(N=O)c1ccccc1,–,inactive
CC[N+](=O)[O-],–,inactive
CCC(C)c1cc(C(C)(C)C)cc(-n2nc3ccccc3n2)c1O (stereo not given),–,inactive
CC(=O)/C=C/c1ccccc1,100 µM (active),–
CC=Cc1ccc2c(c1)OCO2,–,inactive

SMILES,AC50,outcome
N#Cc1cc(I)c(O)c(I)c1,–,inactive
ClCCCCCCCl,–,inactive
C[C@]12CC[C@H](O)C[C@H]1CC[C@@H]1[C@@H]2C[C@@H](O)[C@]2(C)[C@@H](C3=CC(=O)OC3)CC[C@]12O,13.8 µM (active),–
CC(C)(c1cc(Cl)c(O)c(Cl)c1)c1cc(Cl)c(O)c(Cl)c1,47.2 µM (active),–
CCCCNP(N)(N)=S,–,inactive
N#CCNCC#N,–,inactive
CC(C)(O)C#N,–,inactive
C[N+](=O)[O-],–,inactive
CC1(C)C(=O)NC(=O)NC1=O,–,inactive
CCC(=O)c1ccc(Cl)cc1,–,inactive
Nc1ccccc1C(=O)Oc1ccc2ccccc2c1,–,inactive
C=C(Cl)Cl,–,inactive
CCOP(O)OCC,–,inactive
CCC(Br)(CC)C(=O)NC(N)=O,–,inactive
C=CCO,–,inactive
CCCCCCCCCCCCCCCC[N+](C)(C)C,27.4 µM (active),–
CC1CCCC1.[C-]#[O+].[C-]#[O+].[C-]#[O+].[Mn],35.2 µM (active),–
O=C(O)CCl,–,inactive
Oc1ccc(C2(c3ccc(O)cc3)c3ccccc3-c3ccccc32)cc1,14.8 µM (active),–
COc1cc(OC)nc(Oc2cccc(Oc3nc(OC)cc(OC)n3)c2C(=O)O)n1,–,inactive
